From PubChem BioAssay
PI4K2A block: blocks human PI4K2A kinase activity. Q9BTU6. purified PI4K2A, ADP-Glo luminescence, 1 h; active compounds read low. activity change, negative = inhibition, % at 76.9 µM. 420,000 compounds, 0.13% hits. AID 1346378; in the data active = activity change below about -50%; inconclusive = mostly about -30% to -49%;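 note: -100% = wells without enzyme as full effect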
Target sequence (Q9BTU6 whole entry, looked up): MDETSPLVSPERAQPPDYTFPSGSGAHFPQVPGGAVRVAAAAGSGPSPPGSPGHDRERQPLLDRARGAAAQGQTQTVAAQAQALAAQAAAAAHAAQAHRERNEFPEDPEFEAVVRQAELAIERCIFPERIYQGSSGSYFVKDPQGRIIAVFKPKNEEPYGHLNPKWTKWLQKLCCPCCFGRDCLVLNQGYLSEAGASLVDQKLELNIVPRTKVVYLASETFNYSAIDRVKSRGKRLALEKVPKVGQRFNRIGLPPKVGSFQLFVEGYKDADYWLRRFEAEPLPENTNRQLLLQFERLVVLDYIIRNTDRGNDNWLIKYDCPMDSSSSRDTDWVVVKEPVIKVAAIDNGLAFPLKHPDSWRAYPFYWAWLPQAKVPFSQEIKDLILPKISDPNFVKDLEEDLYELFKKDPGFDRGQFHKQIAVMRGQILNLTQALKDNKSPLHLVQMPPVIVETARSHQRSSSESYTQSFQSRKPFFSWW
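PI4K2A activity was measured by ADP-Glo luminescence: enzyme (4 ug/mL stock) and phosphatidylinositol (1.2 mM stock) in Tris pH 7.5/MgCl2/EGTA/Triton X-100 buffer were reacted with ATP (300 microM stock) for one hour at ambient temperature.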
Akt phos inh: blocks phosphorylation of Akt | 360,000 compounds, 0.32% hits | activity change, % for hits at 50 µM | Neuro2A IGF-stimulated pAkt S473 HTRF, 20 min; active compounds read low; in the data active = activity change below about -80%; inconclusive = mostly about -51% to -80%; note: % is set by controls: 0 for no effect and ±100 for the full control effect
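Neuro2A cells in DMEM with 0.5% FBS, overnight at 37 deg C, given compound at single 50 µM final, then IGF (6 nM final) for 20 min at 37 deg C. Lysed; phospho-Akt Ser473 by HTRF after 24 h, 665/615 ratio.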
DRD3 antagonist: blocks the human D3 dopamine receptor. P35462. D3R cells, DiscoveRx beta-arrestin luminescence, antagonist mode; active compounds read low. max response, negative = inhibition, %. 360,000 compounds, 2.5% hits. AID 652054; in the data active = max response below about -50%; inconclusive = no clear call, values can overlap the other calls; note: % is set by controls: 0 for no effect and ±100 for the full control effect
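Cells plated overnight at 1500 cells/well, then exposed to library compounds with dopamine controls for 90 minutes at 37 degrees C. DiscoveRx reagent added for 30–60 minutes at room temperature; luminescence read, quantitative HTS format.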
LDHA block: inhibitors of human lactate dehydrogenase A | P00338 | purified LDHA, NADH/diaphorase-resazurin fluorescence; active compounds read low | activity change, % (values are at about 110 or 230 µM) | 480,000 compounds, 0.15% hits | AID 1347041; in the data active = activity change below about -30%; inconclusive = mostly about -25% to -30%;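 note: plate controls were DMSO wells for no effect and wells without enzyme for full effect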
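LDH5 2 nM; NADH 0.06 mM, pyruvate 0.2 mM; 200 mM Tris pH 7.4, EDTA, Tween-20; 5 min RT. Detection: diaphorase 0.133 mg/mL + resazurin 37 µM, fluorescence ex540/em590 at 0 and 20 min; normalized to enzyme-free and DMSO wells.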
DRD3 agonist: agonists of human D3 dopamine receptor; D3R DiscoveRx beta-arrestin cells, luminescence, 90 min; 410,000 compounds, 0.58% hits; max activation, %; in the data active = max activation above about 30%; note: 0% is about no effect
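Agonist mode: compounds and dopamine controls were applied to plated cells for 90 min at 37 degrees C after an overnight attachment at 1500 cells/well. Luminescent read-out followed 30 - 60 minutes at room temperature with DiscoveRx detection reagent.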
RGS4 inhibitor: blocks human RGS4-accelerated GTP hydrolysis | 390,000 compounds, 0.039% hits | Potency, µM (top dose mostly 114 µM), inactives show top-dose activity change, negative = inhibition, usual class: inhibitors | P49798 | Transcreener GDP fluorescence polarization, RGS4-accelerated GTP hydrolysis; active = well fitted inhibition curve with a large enough effect; inconclusive = small, poorly fitted or top-dose-only effect; inactive = no such curve, though single readings can be large or run the other way; note: potency is the fitted concentration of half-maximal effect; % is set by controls: 0 for no effect and ±100 for the full control effect; nearly all actives have a fitted effect of over 75% in size
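MLSMR compounds (23 nl, pin-transferred) preincubated 10 min at room temperature with a 500nM (2x) first reagent, then RGS4 at 900nM (2x) plus Transcreener GDP mix added; fluorescence polarization (620/688 nm) read before and after 90 min at 30 °C.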
The depositor's hits bear a star; i = inactive; ? = inconclusive; . = not tested or not shown; ! = not confirmed by another sample; [ ] = dose if it differs, or a comment. An excerpt weighted towards active compounds, which were near 2.8% of everything screened.

SMILES	PI4K2A block	Akt phos inh	DRD3 antagonist	LDHA block	DRD3 agonist	RGS4 inhibitor
Nc1nc2c(s1)C(c1c(Cl)cccc1Cl)CC(=O)N2 (configuration not stated)	.	.	.	28	.	.
COc1cccc2c1cc1c(=O)n(CC(=O)N3CCN(c4cccc(C)c4C)CC3)nc(C)n12	-1	i	1	-1	71*	?
COCc1nnc(NS(=O)(=O)c2ccc([N+](=O)[O-])cc2)s1	0	i	-58*	-7	-3	-23%
CC(=O)Nc1cccc(C(=O)O)c1O	.	.	.	-3	.	.
OCC1(Cc2ccc(Cl)cc2)CCN(Cc2ccccc2F)CC1	0	i	?	0	-20	-14%
O[Si](CCCN1CCCCC1)(c1ccc(F)cc1)C1CCCCC1 (configuration not stated)	-2	i	-110*	-1	-87	-3%[56.9 µM]
N#C/C(=C/c1sc2ccccc2c1Cl)C(=O)NC1CC1	.	.	.	5	.	.
O=C1c2ccccc2S(=O)(=O)N1CCS(=O)(=O)c1ccc(F)cc1	-3	i	-17	-7	87*	17%
COc1ccc(OCCSc2nc(C)nc3ccccc23)cc1	-3	i	63	-4	55*	8%
CN1CCN(CCOc2ccc3cc(-c4ccccc4)c(=O)oc3c2)CC1	.	.	.	6	.	.
COc1ccc(C(=O)CSc2nc(-c3ccccn3)nc(C)c2Cl)cc1	-6	i	-60*	-3	-18	-2%
CCN(CC)S(=O)(=O)c1ccc(C(=O)Nc2nnc(CSC)o2)cc1	-3	i	2	-6	8	23%
CC(=O)c1ccc(OC2(C)CCN(Cc3csc4ccccc34)C2)cc1 (configuration not stated)	-3	i	-53*	-7	-10	.
Cc1ccc(C2=CN(Cc3ccccc3)CCC2=O)cc1	-3	i	-12	0	-8	-25%
CCOC(=O)c1ccc(NC(=O)c2ncoc2-c2cccc(OC)c2)cc1	.	.	.	2	.	.
Cc1ccc(-n2sc3ccccc3c2=O)cc1	-8	i	-17	-35*	-9	-137%
c1ccc(CN2CCN(c3ncccn3)CC2)cc1	1	i	-25	-20	24	-3%
Cc1cc(Br)ccc1OCCN1CCCC1	1	i	-69*	?	-3	24%
CC(C)CCN1CCC(CN2C(=S)NC[C@@H]2Cc2ccccc2)CC1	1	i	-28	0	-50	12%
N#CC1(NC(=O)CSc2cccc3cccnc23)CCCCCC1	.	.	.	9	.	.
CCCn1c(=S)[nH]c2cc(C(=O)N3CCN(c4ccccc4)CC3)ccc2c1=O	-3	i	7	-3	8	.
COc1ccc(C(=O)/C=C/c2ccccc2F)c(OC(=O)c2ccccc2Br)c1	.	.	.	28	.	.
CCOC(=O)C1CCN(c2cc(C)nc3nc(Cc4ccc(Cl)cc4)nn23)CC1	.	.	.	4	.	.
CCN(CC(=O)Nc1ccc(NC(C)=O)cc1)CC(=O)Nc1ccc(Cl)c(Cl)c1	-3	i	-60*	-45*	-26	-15%
Cc1ccc(Cn2ccc(NC(=O)c3cc(-c4ccccc4)on3)n2)cc1	1	i	-9	3	-2	-17%
SMILES	PI4K2A block	Akt phos inh	DRD3 antagonist	LDHA block	DRD3 agonist	RGS4 inhibitor
NCc1ccc2c3c1CCCN3CCC2	.	.	.	43	.	.
CCOC(=O)N1CCC(NC(=O)c2cc3cc(F)ccc3[nH]2)CC1	.	.	.	3	.	.
S=C1NCCc2ccccc2C1c1ccccc1 (configuration not stated)	1	i	?	-7	5	6%
Oc1ccc(Oc2ccc3c(C(F)(F)F)cc(C(F)(F)F)nc3n2)cc1	8	-116%*	85	6	44*	4%
CN(C)CCOC(=O)COc1ccc(Cl)cc1	-1	i	-9	-2	45*!	5%[56.9 µM]
O=C(c1ccc2c(c1)OCO2)C1CCCN(Cc2ccccc2OC(F)F)C1 (configuration not stated)	5	i	-63*	-1	-16	-16%
CCN(CC)c1ccc(/C=C/c2cc(Cl)nc3ccccc23)cc1	.	.	.	1	.	.
